# Where “and” joins values, the source holds several entries; their conditions need not be identical. Equal values may be shown once. The whole screen tested about 5,500 compounds, of which about 2,000 (36%) were called active. Inconclusive results (about 18%) are left out. The list shows a part of the results. Values without a mark were called inactive. Cut-off read from the data, not from the text of the source: active = normalized growth mostly below about 0.91 (no sharp cut-off); inconclusive = no clear call, values can overlap the other calls; inactive = mostly above about 0.92.
# Assay: chemical genetic growth profiling, strain panel (AID 1159580);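 note: tested at 20 µM; growth read once vehicle control cultures reached saturation at 30 °C; 1 = growth at the plate median or of vehicle wells; lower values mean less growth of the strain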
# Settings: S. cerevisiae deletion strains, growth OD
structure (smiles),measurement,setting,value
COc1c2occc2c(OC)c2c(=O)cc(C)oc12,normalized growth,"locus YAL021C, strain ccr4, hits give low values",0.992
same,normalized growth,"locus YAL026C, strain drs2, hits give low values",0.985
same,normalized growth,"locus YAL030W, strain snc1, hits give low values",0.992
same,normalized growth,"locus YBL061C, strain skt5, hits give low values",0.992
same,normalized growth,"locus YBR009C, strain hhf1, hits give low values",0.963
same,normalized growth,"locus YBR021W, strain FUR4, hits give low values",0.958
same,normalized growth,"locus YBR023C, strain chs3, hits give low values",0.97
same,normalized growth,"locus YBR171W, strain sec66, hits give low values",0.987
same,normalized growth,"locus YBR229C, strain ROT2, hits give low values",1.01
same,normalized growth,"locus YBR231C, strain swc5, hits give low values",0.944
same,normalized growth,"locus YBR279W, strain paf1, hits give low values",0.978
same,normalized growth,"locus YCL011C, strain gbp2, hits give low values",0.967
same,normalized growth,"locus YCL016C, strain dcc1, hits give low values",0.986
same,normalized growth,"locus YCL029C, strain bik1, hits give low values",0.998
same,normalized growth,"locus YCL061C, strain MRC1, hits give low values",0.995
same,normalized growth,"locus YCL069W, strain vba3, hits give low values",0.977
same,normalized growth,"locus YCR088W, strain abp1, hits give low values",0.991
same,normalized growth,"locus YDL005C, strain med2, hits give low values",0.989
same,normalized growth,"locus YDL035C, strain GPR1, hits give low values",1.05
same,normalized growth,"locus YDL040C, strain nat1, hits give low values",0.992
same,normalized growth,"locus YDL074C, strain BRE1, hits give low values",1.06
same,normalized growth,"locus YDL101C, strain DUN1, hits give low values",1.02
same,normalized growth,"locus YDL134C, strain PPH21, hits give low values",1.05
same,normalized growth,"locus YDL185W, strain tfp1, hits give low values",1.01
same,normalized growth,"locus YDL192W, strain arf1, hits give low values",1.01
same,normalized growth,"locus YDR001C, strain nth1, hits give low values",0.991
same,normalized growth,"locus YDR069C, strain doa4, hits give low values",0.985
same,normalized growth,"locus YDR101C, strain arx1, hits give low values",0.988
same,normalized growth,"locus YDR137W, strain rgp1, hits give low values",1.01
same,normalized growth,"locus YDR159W, strain sac3, hits give low values",0.97
same,normalized growth,"locus YDR162C, strain NBP2, hits give low values",1.02
same,normalized growth,"locus YDR195W, strain ref2",1.14
same,normalized growth,"locus YDR297W, strain sur2, hits give low values",0.979
same,normalized growth,"locus YDR318W, strain mcm21, hits give low values",1.01
same,normalized growth,"locus YDR334W, strain swr1, hits give low values",0.994
same,normalized growth,"locus YDR335W, strain msn5, hits give low values",0.987
same,normalized growth,"locus YDR388W, hits give low values",1
same,normalized growth,"locus YDR392W, strain spt3, hits give low values",0.734 (active)
same,normalized growth,"locus YDR502C, strain sam2, hits give low values",1.01
same,normalized growth,"locus YEL003W, strain gim4, hits give low values",0.938
same,normalized growth,"locus YEL037C, strain rad23, hits give low values",0.99
same,normalized growth,"locus YEL061C, strain CIN8 (second series), hits give low values",0.981
same,normalized growth,"locus YER015W, strain faa2, hits give low values",0.977
same,normalized growth,"locus YER016W, strain bim1, hits give low values",0.994
same,normalized growth,"locus YER110C, hits give low values",1
same,normalized growth,"locus YER111C, strain swi4, hits give low values",1
same,normalized growth,"locus YER155C, strain BEM2 (second series), hits give low values",0.881
same,normalized growth,"locus YER155C, strain BEM2, hits give low values",1
same,normalized growth,"locus YER167W, strain BCK2, hits give low values",1.01
same,normalized growth,"locus YFR010W, strain ubp6, hits give low values",0.986
same,normalized growth,"locus YGL078C, strain dbp3, hits give low values",1.01
same,normalized growth,"locus YGL086W, strain mad1, hits give low values",1
same,normalized growth,"locus YGL167C, strain pmr1, hits give low values",0.997
same,normalized growth,"locus YGL173C, strain kem1, hits give low values",0.977
same,normalized growth,"locus YGL227W, strain vid30, hits give low values",0.99
same,normalized growth,"locus YGL240W, strain doc1, hits give low values",0.955
same,normalized growth,"locus YGL248W, strain PDE1, hits give low values",1.04
same,normalized growth,"locus YGL253W, strain hxk2, hits give low values",0.958
same,normalized growth,"locus YGR135W, strain pre9, hits give low values",1
same,normalized growth,"locus YGR252W, strain gcn5, hits give low values",0.965
same,normalized growth,"locus YHR013C, strain ard1, hits give low values",0.975
same,normalized growth,"locus YHR027C, strain rpn1, hits give low values",0.987
same,normalized growth,"locus YHR030C, strain SLT2, hits give low values",1.02 and 0.987
same,normalized growth,"locus YHR079C, strain IRE1 (second series), hits give low values",1
same,normalized growth,"locus YHR079C, strain IRE1, hits give low values",0.996
same,normalized growth,"locus YHR094C, strain hxt1, hits give low values",1.01
same,normalized growth,"locus YHR129C, strain ARP1, hits give low values",1.01
same,normalized growth,"locus YHR142W, strain chs7, hits give low values",0.949
same,normalized growth,"locus YHR200W, strain rpn10, hits give low values",1.04
same,normalized growth,"locus YIL066C, strain RNR3, hits give low values",1.02
same,normalized growth,"locus YIL073C, strain SPO22, hits give low values",1.13
same,normalized growth,"locus YIL125W, strain kgd1, hits give low values",1.02
same,normalized growth,"locus YIR030C, strain dcg1, hits give low values",1.01
same,normalized growth,"locus YJL092W, strain hpr5, hits give low values",0.996
same,normalized growth,"locus YJL095W, strain BCK1 (second series), hits give low values",0.993
same,normalized growth,"locus YJL095W, strain BCK1, hits give low values",1.03 and 1
same,normalized growth,"locus YJL115W, strain asf1, hits give low values",0.996
same,normalized growth,"locus YJL129C, strain trk1, hits give low values",1.01
same,normalized growth,"locus YJL134W, strain LCB3, hits give low values",1.01
same,normalized growth,"locus YJL154C, strain vps35, hits give low values",0.995
same,normalized growth,"locus YJL164C, strain tpk1, hits give low values",0.965
same,normalized growth,"locus YJL166W, strain qcr8, hits give low values",0.945
same,normalized growth,"locus YJL168C, strain set2, hits give low values",1.01
same,normalized growth,"locus YJL187C, strain SWE1 (second series), hits give low values",1.02
same,normalized growth,"locus YJL187C, strain SWE1, hits give low values",0.99
